Our source for the growth values is PubChem BioAssay (NCI).

Holding throughout (assay): NCI-60 one-dose screen, 48 h (100 = growth as untreated, 0 = no growth, -100 = all killed)
The subject of one test is SR leukemia. As to conditions: 10 µM unless noted.
In the next test the test system is RPMI-8226 leukemia. The conditions noted are these: 10 µM unless noted.
The next test has as its system OVCAR-8 ovarian. As to conditions: 10 µM unless noted.
For another test, the system named is OVCAR-5 ovarian. As to conditions: 10 µM unless noted.
The next test relates to OVCAR-4 ovarian. As to conditions: 10 µM.
A further test concerns SK-OV-3 ovarian. The conditions noted are these: 10 µM unless noted.
The subject of a further test is IGROV1 ovarian. As to conditions: 10 µM unless noted.
The test system of another test is OVCAR-3 ovarian. The conditions noted are these: 10 µM unless noted.
For a further test, the system named is NCI/ADR-RES ovarian. The conditions noted are these: 10 µM unless noted.
For another test, the system named is T-47D breast. The conditions noted are these: 10 µM unless noted.
Another test has as its system BT-549 breast. The conditions noted are these: 10 µM unless noted.
In a further test the test system is MDA-MB-435 melanoma. As to conditions: 10 µM unless noted.
The test system of the next test is SW-620 colon. As to conditions: 10 µM unless noted.
A further test deals with MCF7 breast. As to conditions: 10 µM unless noted.
The next test concerns HCT-116 colon. The conditions noted are these: 10 µM unless noted.
For another test, the system named is HCC-2998 colon. As to conditions: 10 µM unless noted.
Another test concerns KM12 colon. The conditions noted are these: 10 µM unless noted.
Another test relates to HS 578T breast. As to conditions: 10 µM unless noted.

SMILES strings stand for the structures. Compounds without any hit were thinned out: in the full panel of roughly 83,000, 20% have a hit.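 Negative percent growth values reflect cell death: -40 means 40% of the cells present at the start died, and -100 means all died.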 A number with no mark means an inactive call. Activity calls are given as the source filed them. Rule for the calls: active = growth percent below 10; inactive = the rest.

For `CC(=O)Nc1ccc(C=Nc2ccc3ccccc3c2)cc1`, the growth in the test on SR leukemia is 104%; with RPMI-8226 leukemia it was 101%; in the test with OVCAR-8 ovarian it was 108%; in the test on OVCAR-5 ovarian, 117%; in the test on OVCAR-4 ovarian, 108%; with SK-OV-3 ovarian, 109%. For the same compound, the growth is 105% in the test on IGROV1 ovarian; 122% in the test on OVCAR-3 ovarian; 115% with NCI/ADR-RES ovarian; 108% in the test on T-47D breast; 102% in the test on BT-549 breast; 112% with MDA-MB-435 melanoma. Also, the growth is 106% in the test with SW-620 colon; 92.3% with MCF7 breast; 101% in the test with HCT-116 colon; 92.1% with HCC-2998 colon; 108% in the test with KM12 colon.

For the compound `N#CCCc1c[nH]c2ccccc12`, the growth was 91.5% with SR leukemia; 92.7% in the test on RPMI-8226 leukemia; 91.9% in the test on OVCAR-8 ovarian; 102% in the test with OVCAR-5 ovarian; 93% with OVCAR-4 ovarian; 88.9% in the test with SK-OV-3 ovarian. Also, the growth is 103% with IGROV1 ovarian; 98.7% in the test on OVCAR-3 ovarian; 94.3% in the test with HS 578T breast; 99.3% in the test on NCI/ADR-RES ovarian; 97.6% in the test with BT-549 breast; 101% in the test with MDA-MB-435 melanoma. The growth with MCF7 breast is 94.8%; in the test with HCT-116 colon it was 92.8%; with HCC-2998 colon it was 113%.

In the case of `COc1ncnc2c(-c3ccccc3)cn(COCc3ccccc3)c12`, the growth in the test with SR leukemia was 18.2%; with RPMI-8226 leukemia it was 29.2%; in the test with OVCAR-8 ovarian, 26.6%; in the test with OVCAR-5 ovarian, 110%; in the test with OVCAR-4 ovarian, 54.4%; in the test on SK-OV-3 ovarian, 82.7%. The growth in the test on IGROV1 ovarian was 71%; with OVCAR-3 ovarian it was 62.8%; in the test on HS 578T breast, 81.2%; with T-47D breast, 14%; in the test on BT-549 breast it was 36.6%; in the test with MDA-MB-435 melanoma, 29.7%. Besides, the growth in the test on SW-620 colon is 67.4%; in the test on MCF7 breast, 48.1%; with HCT-116 colon, 41.7%; with HCC-2998 colon it was 70%.

In the case of `O=[N+]([O-])c1cccc(/C=C/c2ccc3ccccc3n2)c1`, the growth in the test with SR leukemia is 78.2%; in the test with RPMI-8226 leukemia, 90.7%; with OVCAR-8 ovarian, 57.1%; in the test with OVCAR-5 ovarian it was 130%; in the test on OVCAR-4 ovarian, 38.9%; in the test on SK-OV-3 ovarian, 70.8%. For the same compound, the growth is 79.9% in the test on IGROV1 ovarian; 88.5% in the test with OVCAR-3 ovarian; 71.2% in the test with NCI/ADR-RES ovarian; 79.5% in the test on T-47D breast; 73.7% in the test on BT-549 breast; 79.8% in the test on MDA-MB-435 melanoma. Further, the growth in the test with SW-620 colon is 85.5%; in the test on HCT-116 colon, 82.4%; in the test on HCC-2998 colon, 81%; in the test on KM12 colon, 82.7%.

Consider `Cc1cc(C)nc(SCC(=O)Nc2cccc(N=Cc3ccccc3O)c2)n1`, for which the growth with SR leukemia is 109%; with RPMI-8226 leukemia, 96.9%; in the test with OVCAR-8 ovarian, 103%; in the test on OVCAR-5 ovarian, 100%; in the test with OVCAR-4 ovarian, 86.1%; with SK-OV-3 ovarian it was 94.5%. Also, the growth in the test with IGROV1 ovarian was 108%; in the test on OVCAR-3 ovarian, 105%; in the test on HS 578T breast, 97.2%; with NCI/ADR-RES ovarian it was 100%; in the test on MDA-MB-435 melanoma, 99.2%; with SW-620 colon, 99.1%. For the same compound, the growth in the test with MCF7 breast is 94.3%; in the test on HCT-116 colon, 97.3%; in the test on HCC-2998 colon, 121%; in the test with KM12 colon it was 107%.

In the case of `CSc1nc(=S)c2nc(SC)n(-c3ccccc3)c2[nH]1`, the growth in the test on SR leukemia is 104%; with RPMI-8226 leukemia it was 90.7%; in the test on OVCAR-8 ovarian it was 100%; with OVCAR-5 ovarian, 104%; in the test with OVCAR-4 ovarian, 104%; in the test with SK-OV-3 ovarian, 96.4%. The growth in the test on IGROV1 ovarian is 101%; in the test with OVCAR-3 ovarian, 105%; in the test on HS 578T breast it was 92.3%; in the test on NCI/ADR-RES ovarian, 101%; in the test with BT-549 breast, 104%; in the test with MDA-MB-435 melanoma it was 103%. Moreover, the growth was 97.1% with SW-620 colon, 90.7% in the test with MCF7 breast, 93.1% with HCT-116 colon and 115% in the test on HCC-2998 colon.

Regarding `COc1ccc(CC(C#N)c2ccc(Cl)cc2)cc1` (stereo unspecified), the growth in the test with SR leukemia is 36.3%; with RPMI-8226 leukemia it was 85%; in the test on OVCAR-8 ovarian, 99%; in the test on OVCAR-5 ovarian, 82.9%; in the test on OVCAR-4 ovarian, 103%; in the test with SK-OV-3 ovarian it was 89.3%. Further, the growth with IGROV1 ovarian is 68.8%; in the test on OVCAR-3 ovarian it was 77.2%; in the test on NCI/ADR-RES ovarian, 42.5%; with T-47D breast, 98.2%; with BT-549 breast, 74.9%; with MDA-MB-435 melanoma, 0.297% (active). In addition, the growth is 49% in the test on SW-620 colon; 75% in the test with MCF7 breast; 72.4% in the test on HCT-116 colon; 61.6% with HCC-2998 colon; 32.6% in the test with KM12 colon.

For the compound `CC(C)c1ccc(C(=O)Nc2sc3c(c2C#N)CCC(=O)C3)cc1`, the growth in the test on SR leukemia is -11.7% (active); with RPMI-8226 leukemia, -35.2% (active); in the test on OVCAR-8 ovarian, 13.7%; in the test on OVCAR-5 ovarian, 11.1%; in the test with OVCAR-4 ovarian, -78% (active); in the test on SK-OV-3 ovarian, 20.8%. The growth in the test on IGROV1 ovarian is 18.4%; in the test on OVCAR-3 ovarian, -33.4% (active); in the test on HS 578T breast it was 25.4%; with NCI/ADR-RES ovarian, 3.12% (active); in the test on BT-549 breast, -9.76% (active); in the test with MDA-MB-435 melanoma, -14.4% (active). Moreover, the growth is 4.86% (active) in the test on MCF7 breast, -2.81% (active) with HCT-116 colon, 20.7% in the test on HCC-2998 colon and 5.49% (active) with KM12 colon.

As to `O=C1CC(c2ccccc2)Cc2nc3ccc(Br)cc3cc21` (stereo unspecified), the growth in the test on SR leukemia was 13.1%; with RPMI-8226 leukemia, 50%; with OVCAR-8 ovarian it was 24.1%; with OVCAR-5 ovarian, 27.2%; in the test on OVCAR-4 ovarian it was 47%; in the test with SK-OV-3 ovarian, 47.6%. The growth in the test with IGROV1 ovarian was 22%; in the test with OVCAR-3 ovarian, -28.4% (active); in the test on NCI/ADR-RES ovarian, 17.1%; with T-47D breast it was 67.2%; with BT-549 breast, 6.48% (active); in the test with MDA-MB-435 melanoma, -39.8% (active). In addition, the growth is 25.1% with SW-620 colon; 61.2% with MCF7 breast; 5.56% (active) with HCT-116 colon; 27% with HCC-2998 colon; 8.94% (active) with KM12 colon.
